Records with an inconclusive call do not appear. The source made the active and inactive calls. Unless noted, calls come from the whole dose curve; as a rule, active = well fitted curve in the direction sought with a large enough effect; inconclusive = small, poorly fitted or top-dose-only effect, or another doubt; inactive = no such curve, though single readings can be large; an effect the other way counts as inactive or inconclusive.
What was measured:
[1] = qHTS of Nrf2 Activators: LOPAC Validation (AID 624149); note: 0% is about no effect
Summary of the method: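 Cells (AREc32_Fluc) are plated at 1000 per well in OPTI-MEM containing 5% FBS and left overnight. Compounds are pinned in and incubated 24 hr at 37 deg C, and firefly luciferase is detected with Steady-Glo.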

[2] = HTS Assay for Allosteric Antagonists of the Human D2 Dopamine Receptor: Hit Validation in HTRF (AID 624455); note: potency is the fitted concentration of half-maximal effect;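 note: stable D1 dopamine receptor cell line scored for blocking the D1 response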
Summary of the method: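 Inhibition of the D1-mediated response is measured by HTRF in cells that stably express the D1 dopamine receptor. Compounds reaching this step are hits from calcium-flux antagonism testing at EC80 dopamine in inducible Hek293 Trex D2 cells.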

[3] = target: Arylsulfatase A (Homo sapiens) (UniProt P15289); experiment: qHTS screen for enhancers of Arylsulfatase A (ASA1): LOPAC Validation Assay (AID 720538); note: potency is the fitted concentration of half-maximal effect
Arylsulfatase A (Homo sapiens), sequence (P15289 whole entry, looked up): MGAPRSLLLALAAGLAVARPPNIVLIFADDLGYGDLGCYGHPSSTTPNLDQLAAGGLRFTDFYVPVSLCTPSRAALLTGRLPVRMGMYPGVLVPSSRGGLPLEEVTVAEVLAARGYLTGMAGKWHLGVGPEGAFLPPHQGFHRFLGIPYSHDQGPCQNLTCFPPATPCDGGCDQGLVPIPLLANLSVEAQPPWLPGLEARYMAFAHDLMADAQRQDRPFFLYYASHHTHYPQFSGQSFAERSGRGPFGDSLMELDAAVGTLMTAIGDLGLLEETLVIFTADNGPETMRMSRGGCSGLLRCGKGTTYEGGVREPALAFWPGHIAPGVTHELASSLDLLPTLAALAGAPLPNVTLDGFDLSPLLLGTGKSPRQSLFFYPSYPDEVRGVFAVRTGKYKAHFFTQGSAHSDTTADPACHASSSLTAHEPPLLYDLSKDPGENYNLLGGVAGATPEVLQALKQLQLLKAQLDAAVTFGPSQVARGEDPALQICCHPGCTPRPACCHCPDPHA
Summary of the method: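 SV40-transformed fibroblasts from an MLD patient (ASA-I179S) were treated with compound for 48 h at 37 C. They were then lysed with 0.5 mM pNCS substrate (final) for 14 h at room temperature and stopped with NaOH; signal read by fluorescence (Ex 525/Em 598 nm), with increase denoting enhanced activity.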

[4] = qHTS for compounds that reverse cellular toxicity of Amyloid beta (A-beta) peptide in yeast: LOPAC Validation Assay (AID 720559);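 note: plate controls were DMSO for no effect and equimolar ferric chloride plus clioquinol rescue for full effect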
Summary of the method: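 Yeast expressing toxic A-beta grown with pinned compounds at 30 C for 48 hr. Growth measured as absorbance at 600 nm; data normalized to DMSO and to an equimolar FeCl3/clioquinol mixture as positive control.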

[5] = qHTS for Activators of Parkin Expression: LOPAC Validation Assay (FLuc Reporter) (AID 720573;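 note: 0% = DMSO and 100% = positive control compounds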)
Summary of the method: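 Neuronal cell line stably expressing FLuc/NLuc coincidence reporter under the Parkin promoter, 1,500 cells/well, dosed 24 h after seeding in 7-point series for 24 h at 37 C. FLuc luminescence read; normalized to DMSO and positive control (100%).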

[6] = target: T1, Hexokinase-4 (Homo sapiens) + Glucokinase regulatory protein (Homo sapiens) (UniProt P35557+Q14397); experiment: qHTS assay for inhibitors of recombinant human GCK-GKRP interaction: Diaphorase-coupled assay (AID 743205)
T1 sequence (P35557 whole entry, looked up): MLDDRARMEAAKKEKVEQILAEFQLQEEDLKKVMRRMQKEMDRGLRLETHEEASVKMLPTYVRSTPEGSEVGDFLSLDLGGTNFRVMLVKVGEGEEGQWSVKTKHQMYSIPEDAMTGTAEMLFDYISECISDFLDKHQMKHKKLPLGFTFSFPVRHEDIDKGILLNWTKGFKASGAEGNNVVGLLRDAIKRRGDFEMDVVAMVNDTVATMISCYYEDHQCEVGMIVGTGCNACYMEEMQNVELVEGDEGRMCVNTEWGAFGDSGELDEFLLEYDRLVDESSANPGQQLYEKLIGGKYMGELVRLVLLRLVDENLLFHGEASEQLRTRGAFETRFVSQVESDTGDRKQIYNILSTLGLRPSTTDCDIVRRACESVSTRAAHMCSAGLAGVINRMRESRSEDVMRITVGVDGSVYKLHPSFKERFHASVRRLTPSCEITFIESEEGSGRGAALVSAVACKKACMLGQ
T1 sequence (Q14397 whole entry, looked up): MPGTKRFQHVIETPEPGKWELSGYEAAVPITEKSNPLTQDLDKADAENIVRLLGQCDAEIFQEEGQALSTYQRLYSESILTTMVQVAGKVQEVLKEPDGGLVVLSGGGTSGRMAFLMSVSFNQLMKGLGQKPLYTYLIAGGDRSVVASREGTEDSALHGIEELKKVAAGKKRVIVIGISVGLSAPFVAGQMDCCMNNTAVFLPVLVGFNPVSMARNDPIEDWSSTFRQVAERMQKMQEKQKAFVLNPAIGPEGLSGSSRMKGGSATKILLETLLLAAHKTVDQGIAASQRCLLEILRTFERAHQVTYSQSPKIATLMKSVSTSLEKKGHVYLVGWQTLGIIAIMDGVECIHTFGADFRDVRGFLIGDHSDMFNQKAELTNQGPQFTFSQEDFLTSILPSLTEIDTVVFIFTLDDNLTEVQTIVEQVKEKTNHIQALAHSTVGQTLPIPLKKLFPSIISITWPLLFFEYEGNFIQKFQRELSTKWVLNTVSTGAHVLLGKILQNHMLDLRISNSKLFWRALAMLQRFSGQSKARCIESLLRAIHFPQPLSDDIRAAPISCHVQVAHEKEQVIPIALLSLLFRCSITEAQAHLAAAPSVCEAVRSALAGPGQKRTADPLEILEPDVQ
Summary of the method: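 Compounds pre-incubated 20 min with substrate, then 10 nM GST-GCK with 10 nM FLAG-GKRP added. GCK activity coupled via G6PDH and diaphorase to resorufin (5 mM glucose, 0.4 mM ATP, 0.15 mM NADP+, pH 7.6), read kinetically over 30 minutes at Ex 525/Em 590 nm.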

[7] = target: T1, Hexokinase-4 (Homo sapiens) + Glucokinase regulatory protein (Homo sapiens); experiment: qHTS assay for inhibitors of recombinant human GCK-GKRP interaction: ADP-Glo assay (AID 743206);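 note: plate controls were DMSO plus enzyme for no effect and no enzyme for full effect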
Summary of the method: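 Pin-transferred compounds meet a 15 nM GST-GCK/15 nM FLAG-GKRP/2 uM S6P mix (dispense concentrations). ATP is then added to 0.4 mM final with 5 mM glucose, and the reaction runs 60 min at room temperature. ADP is quantified luminescently.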

[8] = qHTS for Activators of Parkin Expression: LOPAC Validation Assay (NLuc Reporter) (AID 720572;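 note: 0% = DMSO and 100% = positive control compound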)
Summary of the method: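 Cells harboring the Parkin-promoter coincidence reporter were treated for 24 h at seven concentrations. NLuc output was measured sequentially after the FLuc channel and scaled between DMSO and positive control values.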

[9] = qHTS assay for small molecule activators of the nuclear factor-kappa B (NF-kB) signaling pathway (AID 651749; active = well fitted activation curve with a large enough effect in the signal ratio; the % refers to the signal ratio; note: series mostly up to about 77 µM; % of control where 0% means no effect); conditions: NF-kB-bla ME-180 cells, beta-lactamase FRET ratio, 16 h; stronger effect = higher value
Summary of the method: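 Human ME-180 cervical cells with an NF-kB-bla construct; compounds added via 23 nL pin transfer, DMSO as vehicle; incubation 16 hr. Reporter activity measured by FRET disruption.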

[10] = qHTS assay for small molecule disruptors of the mitochondrial membrane potential - 5 hr assay (AID 651755; calls by dose curve; note: % is set by controls: 0 for no effect and ±100 for the full control effect; nearly all actives have a fitted effect of over 40% in size)
Summary of the method: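 Seed HepG2 overnight, add compound, incubate 5 hr at 37C and 5% CO2, stain 30 min with Mito-MPS, then measure monomer (490/535 nm) and aggregate (540/590 nm) fluorescence.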

[11] = target: Tumor necrosis factor (Homo sapiens) (UniProt P01375); experiment: qHTS assay to identify small molecules that stimulate Tumor Necrosis Factor-alpha (TNF-alpha) secretion (AID 651757; active = well fitted curve in the direction sought with a large enough effect in the signal ratio; the % refers to the signal ratio; note: 0% is about no effect)
Tumor necrosis factor (Homo sapiens), sequence (P01375 whole entry, looked up): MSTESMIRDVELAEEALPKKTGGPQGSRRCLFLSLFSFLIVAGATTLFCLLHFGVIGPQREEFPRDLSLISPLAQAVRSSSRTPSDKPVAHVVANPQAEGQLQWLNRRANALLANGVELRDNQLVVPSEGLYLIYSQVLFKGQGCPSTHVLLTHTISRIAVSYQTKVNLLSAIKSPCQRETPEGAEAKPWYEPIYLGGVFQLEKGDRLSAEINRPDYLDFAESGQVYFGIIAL
Summary of the method: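 Human monocytic THP-1 cells are plated, treated with compound and held at 37 C for 17 hrs. Labeled anti-TNF-alpha antibody mixture is then added; after 3 hr at room temperature, TR-FRET signal reports secreted TNF-alpha.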

[12] = qHTS assay for environmental chemicals that activate the Aryl hydrocarbon Receptor (AhR) signaling pathway (AID 651777); conditions: 1A2-DRE human hepatoma cells, luciferase, 24 h; activation: stronger effect = higher value; note: % of control where 0% means no effect; nearly all actives have a fitted effect of over 15% in size
Summary of the method: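 Human hepatoma 1A2-DRE cells, stably carrying a dioxin response element and CYP1A2 promoter driving luciferase, were exposed to compounds for 24 hr at 37 C and 5% CO2. Luciferase signal was then read after 30 min One-Glo at room temperature.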

[13] = target: Peroxisome proliferator-activated receptor alpha (Homo sapiens) (UniProt Q07869); experiment: qHTS assay for small molecule agonists of the peroxisome proliferator-activated receptor alpha (PPARalpha) signaling pathway (AID 651778); conditions: PathHunter PPARalpha complementation, chemiluminescence, 6 h; stronger effect = higher value; note: % of control where 0% means no effect
Peroxisome proliferator-activated receptor alpha (Homo sapiens), sequence (Q07869 whole entry, looked up): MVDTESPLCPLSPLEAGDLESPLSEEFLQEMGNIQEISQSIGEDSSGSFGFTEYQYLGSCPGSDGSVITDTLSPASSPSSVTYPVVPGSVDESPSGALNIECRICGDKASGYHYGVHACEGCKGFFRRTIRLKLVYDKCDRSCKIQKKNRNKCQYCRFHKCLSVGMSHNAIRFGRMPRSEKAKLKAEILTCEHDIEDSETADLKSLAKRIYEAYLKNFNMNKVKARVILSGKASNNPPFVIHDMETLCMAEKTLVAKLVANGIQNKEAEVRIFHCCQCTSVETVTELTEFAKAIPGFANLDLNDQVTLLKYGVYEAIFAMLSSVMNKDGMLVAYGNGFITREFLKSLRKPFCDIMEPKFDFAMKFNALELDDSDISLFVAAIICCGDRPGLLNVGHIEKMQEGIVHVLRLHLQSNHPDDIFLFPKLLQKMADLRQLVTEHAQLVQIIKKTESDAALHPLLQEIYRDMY
Summary of the method: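 Cells plated at 2,000/well and held overnight at 37 C, 5% CO2, then compound added by pin tool for 6 hr; after PathHunter detection reagent and 60 min at room temperature, chemiluminescence from enzyme complementation was read.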

[14] = target: Nuclear receptor ROR-gamma (Homo sapiens) (UniProt P51449); experiment: qHTS assay for small molecule antagonists of the retinoid-related orphan receptor gamma (ROR-gamma) signaling pathway (AID 651802);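 note: CHO cells with doxycycline-induced ROR-gamma expression; series mostly up to about 92 µM; % is set by controls: 0 for no effect and ±100 for the full control effect; nearly all actives have a fitted effect of over 60% in size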
Nuclear receptor ROR-gamma (Homo sapiens), sequence (P51449 whole entry, looked up): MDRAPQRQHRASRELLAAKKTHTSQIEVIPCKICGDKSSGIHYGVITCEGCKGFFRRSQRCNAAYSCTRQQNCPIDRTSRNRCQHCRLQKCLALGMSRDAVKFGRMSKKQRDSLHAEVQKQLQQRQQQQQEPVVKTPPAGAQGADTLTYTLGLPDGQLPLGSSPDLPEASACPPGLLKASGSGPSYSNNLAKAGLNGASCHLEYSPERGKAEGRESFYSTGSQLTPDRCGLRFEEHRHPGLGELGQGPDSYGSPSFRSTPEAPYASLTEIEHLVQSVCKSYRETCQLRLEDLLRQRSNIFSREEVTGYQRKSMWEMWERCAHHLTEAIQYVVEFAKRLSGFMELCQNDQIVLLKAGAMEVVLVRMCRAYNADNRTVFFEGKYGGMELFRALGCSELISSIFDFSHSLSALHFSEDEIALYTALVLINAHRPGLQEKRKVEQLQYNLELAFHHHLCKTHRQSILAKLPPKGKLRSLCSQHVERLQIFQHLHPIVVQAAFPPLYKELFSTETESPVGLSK
Summary of the method: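 Steps: cells dispensed; compound or DMSO transferred by pin tool; doxycycline added to induce the ROR response element-driven luciferase; plates held 16hr at 37C; ONE-Glo added and luminescence measured.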

[15] = qHTS assay for small molecule agonists of the antioxidant response element (ARE) signaling pathway measured by Nrf2-dependant transcriptional activity (AID 720636; active = well fitted curve in the direction sought with a large enough effect in the repeat runs; an effect the other way counts as inactive or inconclusive; note: % of control where 0% means no effect)
Summary of the method: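 ARE-luc HepG2 cells carrying an Nrf2-responsive luciferase reporter were plated in medium with 1% dialyzed FBS, left 6 hr at 37 C to attach, then exposed to compound for 16 hr. Luciferase luminescence was read after ONE-Glo addition.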

[16] = qHTS assay for small molecule antagonists of the retinoid-related orphan receptor gamma (ROR-gamma) signaling pathway - cell viability counter screen (AID 720652; active = well fitted curve in the direction sought with a large enough effect in the repeat runs; an effect the other way counts as inactive or inconclusive;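 note: CHO reporter cells with doxycycline-induced ROR-gamma expression; series mostly up to about 92 µM; compound exposure lasted 16 hr before ATP read; % is set by controls: 0 for no effect and ±100 for the full control effect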)
Summary of the method: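 Steps: seed CHO cells bearing TET-inducible ROR and ROR response element-luciferase; rest 5 hr at 37 C; add compound, then doxycycline; incubate 16 hr; add CellTiter-Glo and read luminescence as ATP-based viability.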

[17] = qHTS assay for small molecule agonists of the antioxidant response element (ARE) signaling pathway measured by Nrf2-dependant transcriptional activity - cell viability counter screen (AID 720653; active = well fitted curve in the direction sought with a large enough effect in the repeat runs; an effect the other way counts as inactive or inconclusive; note: % is set by controls: 0 for no effect and ±100 for the full control effect); conditions: ARE-bla HepG2 viability, CellTiter-Glo ATP luminescence, 16 h; max response: stronger effect = lower value
Summary of the method: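 ARE-bla HepG2 cells (2,000/well) rested 5 hrs at 37C/5% CO2, then exposed to compounds in DMSO for 16 hrs. Viability was read in the same wells as intracellular ATP by luminescence, 30 min at room temperature after reagent addition.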

C=CCN1C[C@@H](C)N([C@H](c2ccc(C(=O)N(CC)CC)cc2)c2cccc(OC)c2)C[C@@H]1C
inactive: Potency [1] | Potency [2] | Potency [3] | outcome [4] | outcome [5] | Potency [6] | outcome [7]

CN(N=O)c1cc(O)ccc1O
inactive: Potency [1] | Potency [2] | Potency [3] | Potency [8] | outcome [5] | Potency [6] | outcome [7]

CC1(C(=O)O)C2CCC(O2)C1(C)C(=O)O (stereo not given)
inactive: Potency [1] | Potency [2] | Potency [3] | Potency [8] | outcome [5] | Potency [6] | outcome [7]

CC(C)(C)c1o[nH]c(=O)c1CC(N)C(=O)O (stereo not given)
inactive: Potency [1] | Potency [2] | Potency [3] | outcome [4] | outcome [5] | Potency [6] | outcome [7]

CCOC(=O)c1ncn2c1[C@@H]1CCCN1C(=O)c1cc(OC)ccc1-2
inactive: Potency [1] | Potency [2] | Potency [3] | Potency [8] | outcome [5] | Potency [6] | outcome [7]

CC12NC(Cc3ccccc31)c1ccccc12 (stereo not given)
inactive: Potency [1] | Potency [2] | Potency [3] | Potency [6] | outcome [7]

C[C@H](N)CN1CCc2ccc(Br)cc21
inactive: Potency [1] | Potency [3] | outcome [4] | Potency [8] | outcome [5] | Potency [6] | outcome [7]

NCC(CP(=O)(O)O)c1ccc(Cl)cc1 (stereo not given)
inactive: Potency [1] | Potency [3] | outcome [4] | outcome [5] | Potency [6] | outcome [7]

C[N+](C)(C)CC#CCOC(=O)Nc1cccc(Cl)c1
inactive: Potency [1] | Potency [3] | outcome [4] | outcome [5] | Potency [6] | outcome [7]

CC(N)[C@H](O)c1ccc(O)c(O)c1 (stereo not given in full)
inactive: Potency [1] | Potency [2] | outcome [5] | Potency [6] | outcome [7]

CCCN1CCc2cccc3c2[C@H]1Cc1ccc(O)c(O)c1-3
inactive: Potency [1] | Potency [3] | Potency [8] | outcome [5] | Potency [6] | outcome [7]

CCCn1c(=O)c2[nH]c(C3CCCC3)nc2n(CCCOC(=O)c2ccc(S(=O)(=O)F)cc2)c1=O
inactive: Potency [1] | Potency [3] | outcome [4] | outcome [5] | Potency [6] | outcome [7]

Ic1ccccc1CNC1C2CCN(CC2)C1C(c1ccccc1)c1ccccc1 (stereo not given)
inactive: Potency [1] | Potency [3] | outcome [4] | Potency [8] | outcome [5] | Potency [6] | outcome [7]

NNC(N)=O
inactive: Potency [1] | activation [9] -0.594% | Potency [10] | outcome [11] | activation [12] 0.598% | max response [13] -2.31% | Potency [14] | Potency [3] | outcome [4] | outcome [5] | Potency [15] | Potency [16] | max response [17] 4.7% | Potency [6] | outcome [7]

CCCn1c(C)c(C(=O)c2ccc3ccccc3c2)c2ccccc21
inactive: Potency [1] | Potency [3] | outcome [4] | Potency [8] | outcome [5] | Potency [6] | outcome [7]

CCCC[N+]1(C)C2CC(OC(=O)[C@H](CO)c3ccccc3)CC1C1OC12 (stereo not given in full)
inactive: Potency [1] | Potency [3] | outcome [4] | outcome [5] | Potency [6] | outcome [7]

CN(N=O)c1ccc(O)c(O)c1
inactive: Potency [1] | outcome [4] | outcome [5] | Potency [6]
active: Potency [3] 3.01 µM

CCCN1CCC[C@@H](c2cccc(O)c2)C1
inactive: Potency [1] | Potency [3] | outcome [4] | Potency [8] | outcome [5] | Potency [6] | outcome [7]

C#CCN[C@H](C)Cc1ccccc1
inactive: Potency [1] | Potency [3] | outcome [4] | outcome [5] | Potency [6] | outcome [7]

COc1ccc(CNC(=O)/C=C/c2ccc3[nH]cc(CCN(C)C)c3c2)cc1
inactive: Potency [1] | Potency [3] | outcome [4] | Potency [8] | outcome [5] | Potency [6] | outcome [7]

CN1CCc2cccc(Cl)c2CC1
inactive: Potency [1] | Potency [3] | outcome [4] | Potency [8] | outcome [5] | Potency [6] | outcome [7]

COc1ccc2c(c1)[C@@]13CCCC[C@H]1[C@@H](C2)NCC3
inactive: Potency [1] | Potency [3] | outcome [4] | outcome [5] | Potency [6] | outcome [7]

CCCN(CCC)[C@H]1CCc2c(F)ccc(O)c2C1
inactive: Potency [1] | outcome [5] | Potency [6] | outcome [7]
active: Potency [2] 7.31 µM

O=[N+]([O-])c1ccc2nc(N3CCNCC3)ccc2c1
inactive: Potency [1] | Potency [2] | Potency [8] | outcome [5] | Potency [6] | outcome [7]

Cc1c2ccncc2c(C)c2c1[nH]c1ccccc12
inactive: Potency [1] | Potency [3] | outcome [4] | Potency [8] | outcome [5] | Potency [6] | outcome [7]

C[C@H](N)Cc1cccc(C(F)(F)F)c1
inactive: Potency [1] | Potency [3] | outcome [4] | outcome [5] | Potency [6] | outcome [7]

NC(Cc1cc(O)c(O)cc1O)C(=O)O (stereo not given)
inactive: Potency [1] | outcome [4] | Potency [8] | outcome [5] | Potency [6] | outcome [7]
active: Potency [3] 16.9 µM

Source: PubChem BioAssay (NCATS)
